In all, about 200,000 compounds went through this assay and about 3,000 (1.5%) were called active.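 The calls were made as follows: active = inhibition above about 50% when tested at 10 µM (limit read from the data); inactive = the rest.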 The entries come from a sample that favours actives as a whole.
What follows are compounds tested against Luciferin 4-monooxygenase (Photinus pyralis) (UniProt P08659) (assay: firefly luciferase enzyme inhibitors, primary screen, artefact control for luciferase-based inhibitor screens, biochemical, luminescence, ATPLite (AID 1006)). Details: 10 min, at 10 µM, stronger effect = higher value.
Sequence of Luciferin 4-monooxygenase (Photinus pyralis) (P08659 whole entry, looked up): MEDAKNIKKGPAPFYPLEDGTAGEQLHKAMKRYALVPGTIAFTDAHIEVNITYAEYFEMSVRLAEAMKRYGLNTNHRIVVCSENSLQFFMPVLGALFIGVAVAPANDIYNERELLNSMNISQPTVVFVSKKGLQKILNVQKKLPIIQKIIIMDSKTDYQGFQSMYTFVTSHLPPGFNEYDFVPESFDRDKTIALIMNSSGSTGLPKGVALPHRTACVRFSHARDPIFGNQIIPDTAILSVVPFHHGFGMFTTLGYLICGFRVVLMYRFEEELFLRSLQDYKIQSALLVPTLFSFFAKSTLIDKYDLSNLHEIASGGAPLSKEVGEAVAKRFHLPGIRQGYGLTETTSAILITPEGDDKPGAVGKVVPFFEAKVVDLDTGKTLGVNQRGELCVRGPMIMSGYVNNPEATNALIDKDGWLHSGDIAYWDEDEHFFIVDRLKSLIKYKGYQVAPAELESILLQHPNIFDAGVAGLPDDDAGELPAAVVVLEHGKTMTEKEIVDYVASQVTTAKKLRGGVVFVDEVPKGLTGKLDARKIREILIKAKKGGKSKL
With `CN1C(=O)/C(=C\c2cc(Br)cs2)c2ccccc21` the inhibition was 32.4% (inactive).
`O=C(Oc1ccc([N+](=O)[O-])cc1)c1ccc2ccccc2n1` was tested, and the inhibition was 41.6% (inactive).
With `COc1ccc(/C=N/Nc2nc3ccccc3o2)cc1OC` the inhibition was 11.5% (inactive).
With `COc1c(Cl)cc(C(=O)Nc2ccc(Cl)cn2)cc1Cl` the inhibition was -5.9% (inactive).
`Cc1ccc(S(=O)(=O)N(CC(=O)Nc2cccc([N+](=O)[O-])c2)Cc2ccc(Cl)cc2)cc1` was tested, and the inhibition was -6.1% (inactive).
In the case of `Cc1ccc(-c2noc(CCC(N)=O)n2)cc1`, the inhibition is reported as 0.2% (inactive).
With `C/C(=N\Nc1ncc(Cl)cc1Cl)c1cccs1` the inhibition was 57.2% (active).
For `Cc1cc(/C=C2/NC(=O)NC2=O)c(C)n1-c1cccnc1`, the inhibition was 56.5% (active).
With `COCC1CCCN(Cc2nc(-c3ccc4c(c3)OCO4)no2)C1` (centres undefined) the inhibition was 0.8% (inactive).
`CN(c1cccc(NC(=O)Nc2ccc(Cl)cc2)c1)S(C)(=O)=O` was tested, and the inhibition was 50.6% (active).
In the case of `O=C(Nc1ccc2c(c1)OCCO2)c1ccc(Cl)c(S(=O)(=O)N2CCCCC2)c1`, the inhibition is reported as 0.9% (inactive).
In the case of `Cc1ccc(S(=O)(=O)N(NC2=NS(=O)(=O)c3ccccc32)C(=O)c2ccccc2)cc1`, the inhibition is reported as 0.4% (inactive).
For `COc1ccc(-n2nnnc2-c2nc3ccccc3s2)cc1`, the inhibition was 73.2% (active).
For `CCCOC(=O)C1=C(C)NC2=C(C(=O)C(C(=O)OC)C(C)C2)C1c1ccc(N(C)C)cc1` (centres undefined), the inhibition was 0.8% (inactive).
`CC(=O)Nc1ccccc1NC(=O)c1cc(C)cc(C)c1` was tested, and the inhibition was -8.5% (inactive).
`Cc1noc(C)c1COc1ccc2ccc(=O)oc2c1` was tested, and the inhibition was -2.2% (inactive).
In the case of `CCOc1ccc(OCc2cccc(C(=O)N(CC)CC)c2)cc1`, the inhibition is reported as 68% (active).
With `COc1ccc(-c2csc(Nc3ccccn3)n2)cc1` the inhibition was 49.9% (inactive).
With `Cn1c(=NC(=O)c2ccco2)sc2cccc(F)c21` the inhibition was 59.7% (active).
For `Cc1nn(Cc2ccccc2)c(Cl)c1C(=O)OC1CCOC1=O` (centres undefined), the inhibition was -3.6% (inactive).
`Cc1ccc(-c2cc(N)on2)cc1` was tested, and the inhibition was 17.5% (inactive).
With `O=C(CSc1nc(O)c(Cc2ccccc2)c(=O)[nH]1)Nc1nc2c(s1)CCCC2` the inhibition was -3% (inactive).
`CCc1ccc(-c2nnn(Cc3nn[nH]n3)n2)cc1` was tested, and the inhibition was -1.9% (inactive).
For `Cc1cc(OC(=O)c2ccccc2Cl)ccc1N1C(=O)CCC1=O`, the inhibition was 69% (active).
For `O=C(NCCc1ccccc1)c1ccc(OCCOc2ccccc2)cc1`, the inhibition was -1.1% (inactive).
With `Cc1ccc(CN2CCN(Cc3cn(C)nc3-c3ccccc3)CC2CCO)o1` (centres undefined) the inhibition was -4.5% (inactive).
In the case of `O=C(NC(Cc1c[nH]c2ccccc12)C(=O)O)/C(=C/c1ccco1)NC(=O)c1ccccc1` (centres undefined), the inhibition is reported as -0.6% (inactive).
In the case of `O=C(c1cn2ccccc2n1)N1CCc2c([nH]c3ccccc23)C1c1ccccn1` (centres undefined), the inhibition is reported as 1% (inactive).
With `Cc1cccc(-n2ncc3c(N4CCc5ccccc54)ncnc32)c1` the inhibition was 17.1% (inactive).
In the case of `Cc1nc(-c2ccccc2)sc1C(=O)/C=C/N(C)C`, the inhibition is reported as 10.8% (inactive).
With `Cc1ccc(/C=C/C(=O)Nc2cc(S(=O)(=O)N3CCCCCC3)ccc2OCC(F)(F)F)o1` the inhibition was -5.3% (inactive).
`CCOC(=O)CSc1nnc(-c2ccncc2)o1` was tested, and the inhibition was 0.6% (inactive).
With `CCCn1nc(Oc2nc(NC(C)C)nc(N(C)C)n2)ccc1=O` the inhibition was -7.4% (inactive).
`O=C(Nc1ccc(Cl)cn1)c1ccc2c(c1)OCCO2` was tested, and the inhibition was 82.7% (active).
For `Cc1cccc(N=C2NN=C(c3c[nH]c4ccccc34)CS2)c1`, the inhibition was -4.7% (inactive).
With `O=C(O)CC/C(=N\NC(=O)c1ccc(F)cc1)c1ccc(Br)cc1` the inhibition was -2.4% (inactive).
With `COc1cccc(OC)c1C(=O)NC(=S)NCc1ccco1` the inhibition was -2.1% (inactive).
For `CCOC(=O)N1CCN(CC(=O)Nc2ccc(F)cc2)CC1`, the inhibition was -7.1% (inactive).
With `CCOC(=O)c1sc(-c2cccc([N+](=O)[O-])c2)cc1N` the inhibition was -3.5% (inactive).
For `OCCCN1c2ccccc2Nc2nnc(-c3ccccc3)cc21`, the inhibition was 57.2% (active).
For `CCCCOc1ccc(-c2nnc(-c3ccco3)o2)cc1`, the inhibition was 25.4% (inactive).
With `Cc1nc2ccc(NC(=S)N3CCC(C)CC3)cc2nc1C` the inhibition was -2.6% (inactive).
`O=C(C1CCCN1S(=O)(=O)c1ccc(Br)cc1)N1CCOCC1` (centres undefined) was tested, and the inhibition was 0.6% (inactive).
For `COc1ccc2oc(-c3cccc(NC(=O)CSc4ccc(Cl)cc4)c3)nc2c1`, the inhibition was 3% (inactive).
`CC(C)=C1SC(N2CCN(c3cccc(C)c3)CC2)=NC1=O` was tested, and the inhibition was -5.6% (inactive).
With `COc1cc(C(=O)Nc2nccs2)cc(OC)c1OC` the inhibition was -0.7% (inactive).
For `Nc1nnc(SCC(=O)OCc2ccc(Cl)c(Cl)c2)s1`, the inhibition was -3.7% (inactive).
`COc1ccccc1CNC(=O)c1ccc(SC)cc1OC` was tested, and the inhibition was -4.7% (inactive).
For `COc1ccc2nc(N3CCCC(O)C3)c(C#N)cc2c1` (centres undefined), the inhibition was 54.6% (active).
With `CC(=O)c1sc(NC(=O)c2ccc(C)cc2)nc1C` the inhibition was 68.8% (active).
In the case of `Cc1c(C(=O)Nc2ccccc2)sc2nc3n(c(=O)c12)CCCCC3`, the inhibition is reported as -3.9% (inactive).
`CCOc1ccc(N2C(=O)CN(c3cccc4ccccc34)C2=S)cc1` was tested, and the inhibition was -3.3% (inactive).
With `O=C(CCl)N(Cc1cccc([N+](=O)[O-])c1)c1cccc(Cl)c1` the inhibition was -6.8% (inactive).
With `FC(F)(F)c1nc2ccccc2nc1N/N=C/c1ccc(Cl)cc1` the inhibition was 8.5% (inactive).
With `O=C(Nc1ccn(Cc2ccc(F)cc2)n1)c1ccncc1` the inhibition was 0.9% (inactive).
With `CCN(CC)c1ccc(/C=N/Nc2nc(C)cc(=O)[nH]2)cc1` the inhibition was 26.8% (inactive).
For `Cc1ccc(N(CC(=O)Nc2cccc(N(C)S(C)(=O)=O)c2)S(C)(=O)=O)cc1`, the inhibition was 1.1% (inactive).
`O=c1c2c(nc3nc[nH]n13)CCC2` was tested, and the inhibition was -4.1% (inactive).
For `O=C(COc1cc(Cl)c(Cl)cc1Cl)NCCc1ccccn1`, the inhibition was 4.2% (inactive).
With `C/C(=C\C(=O)c1ccccc1)Nc1cccc(O)c1` the inhibition was 44.4% (inactive).
For `Cc1noc(NS(=O)(=O)c2ccc(N/C=C/C(=O)c3ccccc3)cc2)c1C`, the inhibition was -2.7% (inactive).
For `COc1cccc(-c2nc3cc(C)ccc3o2)c1`, the inhibition was 82.8% (active).
In the case of `COc1ccc(-c2nc(-c3ccccc3)no2)c(OC)c1`, the inhibition is reported as 85.4% (active).
In the case of `COc1cccc(-c2nc(S(=O)(=O)c3ccccc3)c(N3CCOCC3)o2)c1`, the inhibition is reported as -0.7% (inactive).

From PubChem BioAssay AID1006 (Sanford-Burnham Center for Chemical Genomics, 2008)
